Several values for one entry are separate records, joined by “and”; a condition that tells them apart may be missing. Equal values may be shown once. Hit rate of the full screen: of about 5,500 compounds, about 2,000 (36%) were called active. Another 18% or so got no clear call; they are omitted. No stated cut-off is given here; in the data, active means normalized growth mostly below about 0.91 (no sharp cut-off); inconclusive means no clear call, values can overlap the other calls; inactive means mostly above about 0.92. This is one part of the list.
Test: chemical genetic growth profiling, strain panel (AID 1159580);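 further: tested at 20 µM; growth read once vehicle control cultures reached saturation at 30 °C; 1 = growth at the plate median or of vehicle wells; lower values mean less growth of the strain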
Conditions: growth OD

Measured: normalized growth

O=c1c(O)c(-c2cc(O)c(O)c(O)c2)oc2cc(O)cc(O)c12
active: S. cerevisiae deletion strains, locus YGR229C, strain SMI1, active compounds read low 0.416 | S. cerevisiae deletion strains, locus YNL322C, strain KRE1, active compounds read low 0.898
inactive: S. cerevisiae deletion strains, locus YAL040C, strain CLN3, active compounds read low 1.07 | S. cerevisiae deletion strains, locus YBR021W, strain FUR4, active compounds read low 1.01 | S. cerevisiae deletion strains, locus YBR229C, strain ROT2, active compounds read low 1 | S. cerevisiae deletion strains, locus YCL029C, strain bik1, active compounds read low 1.02 | S. cerevisiae deletion strains, locus YCL061C, strain MRC1 (second series), active compounds read low 0.985 | S. cerevisiae deletion strains, locus YDL035C, strain GPR1, active compounds read low 0.972 | S. cerevisiae deletion strains, locus YDL074C, strain BRE1, active compounds read low 1.01 | S. cerevisiae deletion strains, locus YDL101C, strain DUN1, active compounds read low 1.03 | S. cerevisiae deletion strains, locus YDL185W, strain tfp1, active compounds read low 1.02 | S. cerevisiae deletion strains, locus YDL192W, strain arf1, active compounds read low 1.02 | S. cerevisiae deletion strains, locus YDR101C, strain arx1, active compounds read low 1 | S. cerevisiae deletion strains, locus YDR150W, strain NUM1, active compounds read low 1.02 | S. cerevisiae deletion strains, locus YDR162C, strain NBP2, active compounds read low 0.963 | S. cerevisiae deletion strains, locus YDR318W, strain mcm21, active compounds read low 1.01 | S. cerevisiae deletion strains, locus YDR363W, strain ESC2, active compounds read low 1.03 | S. cerevisiae deletion strains, locus YDR388W, active compounds read low 1.02 | S. cerevisiae deletion strains, locus YDR502C, strain sam2, active compounds read low 1 | S. cerevisiae deletion strains, locus YEL061C, strain CIN8, active compounds read low 1 | S. cerevisiae deletion strains, locus YER002W, strain NOP16, active compounds read low 1 | S. cerevisiae deletion strains, locus YER110C, active compounds read low 1.03 | S. cerevisiae deletion strains, locus YER155C, strain BEM2, active compounds read low 0.999 | S. cerevisiae deletion strains, locus YER167W, strain BCK2, active compounds read low 0.997 | S. cerevisiae deletion strains, locus YGL078C, strain dbp3, active compounds read low 1 | S. cerevisiae deletion strains, locus YGL086W, strain mad1, active compounds read low 1 | S. cerevisiae deletion strains, locus YGL248W, strain PDE1, active compounds read low 1.03 | S. cerevisiae deletion strains, locus YGR078C, strain PAC10, active compounds read low 0.959 | S. cerevisiae deletion strains, locus YGR135W, strain pre9, active compounds read low 0.998 | S. cerevisiae deletion strains, locus YGR252W, strain gcn5, active compounds read low 1 | S. cerevisiae deletion strains, locus YHR030C, strain SLT2, active compounds read low 1.01 | S. cerevisiae deletion strains, locus YHR079C, strain IRE1 (second series), active compounds read low 1.01 | S. cerevisiae deletion strains, locus YHR094C, strain hxt1, active compounds read low 1.03 | S. cerevisiae deletion strains, locus YHR129C, strain ARP1, active compounds read low 1.02 | S. cerevisiae deletion strains, locus YHR200W, strain rpn10, active compounds read low 1.02 | S. cerevisiae deletion strains, locus YIL066C, strain RNR3, active compounds read low 0.976 | S. cerevisiae deletion strains, locus YIL073C, strain SPO22, active compounds read low 1.03 | S. cerevisiae deletion strains, locus YIL125W, strain kgd1, active compounds read low 1.02 | S. cerevisiae deletion strains, locus YIR030C, strain dcg1, active compounds read low 1 | S. cerevisiae deletion strains, locus YJL095W, strain BCK1, active compounds read low 1.05 | S. cerevisiae deletion strains, locus YJL134W, strain LCB3, active compounds read low 1 | S. cerevisiae deletion strains, locus YJL168C, strain set2, active compounds read low 1.01 | S. cerevisiae deletion strains, locus YJL187C, strain SWE1 (second series), active compounds read low 1.05 | S. cerevisiae deletion strains, locus YJR043C, strain POL32, active compounds read low 0.965 | S. cerevisiae deletion strains, locus YJR075W, strain HOC1, active compounds read low 0.993 | S. cerevisiae deletion strains, locus YKL009W, strain mrt4, active compounds read low 0.996 | S. cerevisiae deletion strains, locus YKL068W, active compounds read low 1.01 | S. cerevisiae deletion strains, locus YKL085W, strain MDH1 (second series), active compounds read low 1 | S. cerevisiae deletion strains, locus YKL085W, strain MDH1, active compounds read low 1 | S. cerevisiae deletion strains, locus YKL190W, strain CNB1, active compounds read low 1.01 | S. cerevisiae deletion strains, locus YKR001C, strain vps1, active compounds read low 1.01 | S. cerevisiae deletion strains, locus YLR039C, strain RIC1, active compounds read low 1 | S. cerevisiae deletion strains, locus YLR058C, strain SHM2, active compounds read low 1.01 | S. cerevisiae deletion strains, locus YLR102C, strain apc9, active compounds read low 1.02 | S. cerevisiae deletion strains, locus YLR262C, strain YPT6, active compounds read low 0.997 | S. cerevisiae deletion strains, locus YLR268W, strain sec22, active compounds read low 1.03 | S. cerevisiae deletion strains, locus YLR330W, strain CHS5, active compounds read low 1.01 | S. cerevisiae deletion strains, locus YLR342W, strain FKS1 (second series), active compounds read low 1.04 | S. cerevisiae deletion strains, locus YLR371W, strain rom2, active compounds read low 1.01 | S. cerevisiae deletion strains, locus YLR418C, strain cdc73, active compounds read low 0.981 | S. cerevisiae deletion strains, locus YML016C, strain PPZ1, active compounds read low 1 | S. cerevisiae deletion strains, locus YML032C, strain rad52, active compounds read low 1 | S. cerevisiae deletion strains, locus YML124C, strain tub3, active compounds read low 1.01 | S. cerevisiae deletion strains, locus YMR078C, strain ctf18, active compounds read low 1.01 | S. cerevisiae deletion strains, locus YMR223W, strain ubp8, active compounds read low 1 | S. cerevisiae deletion strains, locus YMR263W, strain SAP30, active compounds read low 1.05 | S. cerevisiae deletion strains, locus YMR307W, strain GAS1, active compounds read low 0.969 and 0.876 | S. cerevisiae deletion strains, locus YNL067W, strain RPL9B, active compounds read low 1.06 | S. cerevisiae deletion strains, locus YNL175C, strain NOP13, active compounds read low 0.999 | S. cerevisiae deletion strains, locus YNL197C, strain WHI3, active compounds read low 0.997 | S. cerevisiae deletion strains, locus YNL224C, strain SQS1, active compounds read low 0.967 | S. cerevisiae deletion strains, locus YNL233W, strain BNI4, active compounds read low 1.05 | S. cerevisiae deletion strains, locus YNL250W, strain rad50, active compounds read low 1.02 | S. cerevisiae deletion strains, locus YNL271C, strain bni1, active compounds read low 1.01 | S. cerevisiae deletion strains, locus YNL298W, strain CLA4, active compounds read low 1.02 | S. cerevisiae deletion strains, locus YNL307C, strain MCK1, active compounds read low 1.02 | S. cerevisiae deletion strains, locus YNR052C, strain pop2, active compounds read low 1 | S. cerevisiae deletion strains, locus YOL006C, strain TOP1, active compounds read low 1.08 | S. cerevisiae deletion strains, locus YOL012C, strain htz1 0.839 | S. cerevisiae deletion strains, locus YOL147C, strain pex11, active compounds read low 1.02 | S. cerevisiae deletion strains, locus YOR061W, strain CKA2, active compounds read low 0.99 | S. cerevisiae deletion strains, locus YOR069W, strain VPS5, active compounds read low 1.01 | S. cerevisiae deletion strains, locus YOR083W, strain WHI5 (second series), active compounds read low 0.957 | S. cerevisiae deletion strains, locus YOR136W, strain idh2, active compounds read low 1.03 | S. cerevisiae deletion strains, locus YOR144C, strain elg1, active compounds read low 1.01 | S. cerevisiae deletion strains, locus YOR184W, strain ser1, active compounds read low 1 | S. cerevisiae deletion strains, locus YOR316C, strain cot1, active compounds read low 1.02 | S. cerevisiae deletion strains, locus YPL055C, strain LGE1, active compounds read low 1.01 | S. cerevisiae deletion strains, locus YPL241C, strain CIN2, active compounds read low 0.995 | S. cerevisiae deletion strains, locus YPR119W, strain clb2, active compounds read low 1.01 | S. cerevisiae deletion strains, locus YPR141C, strain kar3, active compounds read low 1.01 | S. cerevisiae deletion strains, locus YPR163C, strain tif3, active compounds read low 1.01 | S. cerevisiae deletion strains, locus YPR167C, strain met16, active compounds read low 1.01 | S. cerevisiae deletion strains, strain wtn01, active compounds read low 1.02 | S. cerevisiae strains, strain wild type, active compounds read low 1.01
